Data: PubChem BioAssay (NCATS)
Records with an inconclusive call do not appear. Unmarked numbers belong to inactive results. Active and inactive are the calls of the source. Calls come from the whole dose curve; as a rule, active = well fitted inhibition curve with a large enough effect; inconclusive = small, poorly fitted or top-dose-only effect; inactive = flat fitted curve, though single readings scatter.

experiment: P-glycoprotein substrates identified in KB-8-5-11 adenocarcinoma cell line, qHTS therapeutic library screen (AID 1346987); settings: KB-8-5-11 (P-gp overexpressing) viability, CellTiter-Glo, 72 h; series mostly up to 44.5 µM; activity change, negative = cytotoxicity: at the top concentration; note: nearly all actives have a fitted effect of over 65% in size
Text: The ATP-binding cassette transporters P-glycoprotein (P-gp) is known to limit brain penetration of many chemotherapy drugs. […] As such, we developed a high-throughput screen (HTS) to identify substrates of P-gp from a series of chemical libraries including the National Center for Advancing Translational Sciences Pharmaceutical Collection NPC, 2,816 compounds), testing a total of 10,804 compounds, most of which have known mechanisms of action. We used the CellTiter-Glo viability assay to test library compounds against the parental KB-3-1 human cervical adenocarcinoma cell line and the colchicine-selected sub-line KB-8-5-11 that over-expresses P-gp. KB-8-5-11 cells were also tested in the presence of a P-gp inhibitor (tariquidar) to assess reversability of transporter-mediated resistance. Of the tested compounds, a total of 90 P-gp substrates were identified including 55 newly identified P-gp substrates. Substrates were confirmed using an orthogonal killing assay against HEK-293 cells transfected with P-gp. As exemplars, we confirmed that […] (cyclin-dependent kinase inhibitor); AT9283, (Janus kinase 2/3 inhibitor); ispinesib (kinesin spindle protein inhibitor); gedatolisib (PKI-587, phosphoinositide 3-kinase/mammalian target of rampamycin inhibitor); GSK-690693 (AKT inhibitor); and KW-2478 (heat shock protein 90 inhibitor) were substrates , and direct ATPase stimulation was assessed. ABCG2 was also found to confer high levels of resistance to AT9283, GSK-690693 and gedatolisib, while ispinesib, AT7519 and KW-2478 were weaker substrates.
The HeLa derivative cell line, KB-3-1, and its colchicine-selected, P-gp-overexpressing subline, KB-8-5-11 were maintained in DMEM with 10% FCS and Pen/Strep with glutamine at 37 degree C in 5% CO2. For KB-8-5-11 cells, colchicine was added to the medium at a concentration of 100 ng/mL. HEK-293 cells transfected with empty vector (pcDNA) or vector containing human ABCB1 (MDR-19) or ABCG2 (R-5) have been described previously (Robey, Lin, Qiu, Chan & Bates, 2011) and were maintained in EMEM supplemented with 10% FCS, Pen/Strep and glutamine with 2 mg/ml G418 to select for the expression of the transporter. Cultures were confirmed to be free of mycoplasma infection using the MycoAlert Mycoplasma Detection Kit (Lonza, Walkersville, MD). For the screen, assay medium was identical to culture medium except for KB-8-5-11 where colchicine was excluded from the medium.
All cell lines were plated into 1536-well plates at 500 cells/well in 5 uL media. Compounds were then pinned in dose-response using a 1536-head pin tool (Kalypsis, San Diego, CA) and plates were incubated at 37 degree C in 5% CO2 for an additional 72 h. CellTiter-Glo reagent (Promega) was dispensed into the wells, incubated for 5 min and luminescence was read on a ViewLux instrument (Perkin-Elmer). Cytotoxic compounds were defined as those that yielded a curve class of -1.1, -1.2, -2.1, -2.2, -2.3, or -2.4, a maximum response of >50% and an AC50 of < 10 uM. Cherry-picked hits from screening analysis were tested with both the KB pair of cell lines, and the pcDNA (empty vector control) and MDR-19 (P-gp overexpressing) pair were tested, in the absence and presence of tariquidar.
% is set by controls: 0 for no effect and ±100 for the full control effect; potency is the fitted concentration of half-maximal effect.

SMILES | activity change, negative = cytotoxicity | outcome | Potency
COc1cc(O)c2c(c1)C1=C[C@H](O)[C@@H](O)C[C@]1(C)OC2=O | 1.47% | – | –
[N-]=[N+]=N[C@]1(CO)O[C@@H](n2ccc(=O)[nH]c2=O)[C@@H](O)[C@@H]1O | – | inactive | –
COc1cc(C2Oc3c(OC)cc(CCCO)cc3C2CO)ccc1O[C@H]1O[C@H](C)[C@@H](O)[C@H](O)[C@@H]1O (stereo not given in full) | -0.443% [at 17.3 µM] | – | –
COc1c2c(cc3c1-c1c(cc4c(c1OC)OCO4)CC(C)C(C)C3)OCO2 (stereo not given) | -4.87% | – | –
C=CC(C)(O)CC[C@H]1C(=C)CCC2[C@](C)(C(=O)O)CCC[C@@]21C (stereo not given in full) | 3.8% | – | –
CCOc1cc(C(=O)N2CCC(N3CCN(C)CC3)CC2)ccc1Nc1ncc2c(n1)N(C1CCCC1)c1ccccc1C(=O)N2C | – | – | 13 µM (active)
Cc1ccc([N+](=O)[O-])cc1S(=O)(=O)N(C)/N=C/c1cnc2ccc(Br)cn12 | – | – | 0.231 µM (active)
C[C@H]1O[C@@H](O[C@H]2CC[C@@]3(C)C(CC[C@]4(C)C3CC=C3C5CC(C)(C)CC[C@]5(C(=O)O)CC[C@]34C(=O)O)C2(C)C)[C@H](O)[C@@H](O)[C@@H]1O (stereo not given in full) | 9.67% [at 17.3 µM] | – | –
COC(=O)C[C@H]1C(C)(C)[C@H](OC(C)=O)C2CC3=C4CC(=O)O[C@@H](c5ccoc5)[C@]4(C)CCC3[C@@]1(C)C2=O (stereo not given in full) | -7.57% [at 17.3 µM] | – | –
COc1cc(C(=O)OC[C@H]2O[C@@H](Oc3ccccc3/C=C/C(=O)O)[C@H](O)[C@@H](O)[C@@H]2O)cc(OC)c1OC | 5.19% [at 17.3 µM] | – | –
COc1ccc(/C=C/C(=O)O[C@H]2[C@H](O[C@H]3[C@@H]4C=CO[C@@H](O[C@@H]5O[C@H](CO)[C@@H](O)[C@H](O)[C@H]5O)[C@@H]4[C@@]4(CO)O[C@@H]34)O[C@@H](C)[C@H](O)[C@H]2OC(C)=O)cc1 | – | inactive [at 17.3 µM] | –
CCC1C(=O)OC23C=C[C@@H]4C(C(=O)O)=CO[C@H](O[C@@H]12)[C@@H]43 (stereo not given in full) | -24.6% | – | –
C/C1=C\[C@H]2OC(=O)[C@@H](C)[C@@H]2CC/C(C(=O)O)=C/CC1 | 9.33% | – | –
CCC1=CC2CN(C1)Cc1c([nH]c3ccccc13)[C@@](C(=O)OC)(c1cc3c(cc1OC)N(C)[C@H]1[C@@](O)(C(=O)OC)[C@H](OC(C)=O)[C@]4(CC)C=CCN5CC[C@]31[C@@H]54)C2 (stereo not given in full) | – | – | 7.09 µM (active)
CN[C@H](C(=O)N[C@H](C(=O)N(C)[C@H](/C=C(\C)C(=O)O)C(C)C)C(C)(C)C)C(C)(C)c1ccccc1 | – | – | 0.0184 µM (active)
CC1=C(CCC(C)O[C@@H]2O[C@H](CO)[C@@H](O)[C@H](O)[C@H]2O)C(C)(C)CCC1=O (stereo not given in full) | – | inactive | –
CC(C)c1ccc(CO)cc1O[C@@H]1O[C@H](CO)[C@@H](O)[C@H](O)[C@H]1O | – | inactive | –
C=C(C)C1CC[C@]2(C(=O)O)CC[C@]3(C(=O)O)[C@H](CCC4[C@@]5(C)CC[C@H](O)C(C)(C)C5CC[C@]43C)C12 (stereo not given in full) | -0.661% [at 17.3 µM] | – | –
C[C@@H]1CC[C@]2(C(=O)OC3OC(CO)C(O)C(O)C3O)CC[C@]3(C)C(=CCC4[C@@]5(C)CC[C@H](O)[C@](C)(C(=O)O)C5CC[C@]43C)C2[C@]1(C)O (stereo not given in full) | – | inactive [at 17.3 µM] | –
Cc1c(F)cc(C(=O)NC2CC2)cc1-c1c(F)cn2c(C(C)(C)C)nnc2c1F | -12.4% | – | –

SMILES | activity change, negative = cytotoxicity | outcome | Potency
COC1=CC(=O)CC(C)C12Oc1cc(OC)cc(O)c1C2=O (stereo not given) | – | inactive | –
CC(=O)O[C@@H]1[C@@H](O)[C@H](O[C@H]2CC[C@]34C[C@]35CC[C@]3(C)[C@@H]([C@@]6(C)CC[C@@H](C(C)(C)O)O6)[C@@H](O)C[C@@]3(C)[C@@H]5C[C@H](O[C@@H]3O[C@H](CO)[C@@H](O)[C@H](O)[C@H]3O)[C@H]4C2(C)C)OC[C@H]1O | – | inactive | –
C=CC(C)(C)c1[nH]c2ccccc2c1C[C@@H]1NC(=O)[C@H](Cc2c[nH]c3ccccc23)NC1=O | 0.653% [at 17.3 µM] | – | –
CC1CC(O)/C=C/C(O)C(O)CC(=O)Cc2c(Cl)c(O)cc(O)c2C(=O)O1 (stereo not given) | – | inactive | –
C=C1C[C@@]23CCC4[C@@](C)(CCC[C@@]4(C)C(=O)OC)C2CC[C@@H]1C3 (stereo not given in full) | -22% | – | –
O=C(/C=C/c1ccccc1)OC[C@]12O[C@H]1[C@@H](O)[C@@H]1C=CO[C@@H](O[C@@H]3O[C@H](CO)[C@@H](O)[C@H](O)[C@H]3O)[C@@H]12 | – | inactive [at 17.3 µM] | –
CN1CCN(C2CCC(n3cc(-c4ccc(Oc5ccccc5)cc4)c4c(N)ncnc43)CC2)CC1 (stereo not given) | – | – | 5.8 µM (active)
CC1=C(C(=O)O[C@@H]2O[C@H](COC3OCC(O)C(O)C3O)[C@@H](O)[C@H](O)[C@H]2O)C(C)(C)CCC1 (stereo not given in full) | -17.3% [at 17.3 µM] | – | –
CCC(O)(C(=O)OCc1ccccc1NC(=O)CCC(=O)O)C(C)O (stereo not given) | 2.95% | – | –
CC12CCC3c4ccc(OC5OC(C(=O)O)C(O)C(O)C5O)cc4CCC3C1CCC2O (stereo not given) | – | inactive | –
OC[C@H]1O[C@@H](Oc2ccccc2)[C@H](O)[C@@H](O)[C@@H]1O | – | inactive | –
CC12CCC(=O)C=C1C(O)CC1C2C(O)CC2(C)C1CC[C@]2(O)C(=O)CO (stereo not given in full) | – | inactive [at 9.29 µM] | –
Cc1cc(-c2cc(O)ccc2Cl)cc2nnc(Nc3ccc(OCCN4CCCC4)cc3)nc12 | – | – | 4.61 µM (active)
C=C[C@@]12COC(=O)C(=C)C1[C@@H](O)[C@H](C(=C)C(=O)OC)[C@@H](OC(=O)C(=C)CO)C2 (stereo not given in full) | 5.64% [at 17.3 µM] | – | –
c1cc(OCCCN2CCCCC2)ccc1CN1CCCCC1 | -19.2% | – | –
COc1cc2c(cc1O)[C@H](c1ccc(O[C@@H]3O[C@H](CO)[C@@H](O)[C@H](O)[C@H]3O)c(OC)c1)[C@@H](CO)[C@](O)(CO)C2 | – | inactive [at 17.3 µM] | –
CC[C@@H](O)C[C@@H]1C(C)=C[C@@H]2CCCC[C@@H]2[C@@]1(C)C(=O)O | 0.14% | – | –
CC1(C)CC2=C3C=CC4C5(C)CCC(O)C(C)(C)C5CCC4(C)C3(C)CCC2(C)C(O)C1 (stereo not given) | -3.24% [at 17.3 µM] | – | –
COc1c(Nc2ncc(Cl)c(N[C@H]3[C@@H](C(N)=O)[C@@H]4C=C[C@H]3C4)n2)ccc2c1CC[C@@H](N1CCOCC1)CC2 | – | – | 8.2 µM (active)
CC(C)(C)c1cc(Br)cc([C@H](CC(=O)O)NC(=O)CNC(=O)c2cc(O)cc(NC3=NCC(O)CN3)c2)c1 (stereo not given in full) | 3.03% | – | –
